Test results published in the supplement of paper PMC3334620.
Over roughly 33,000 sequences, “E-score (-0.5 to 0.5)” has its median near -0.013; the highest 2% begin near 0.3. For the sample, the highest values were picked, then their nearest neighbours and some sequences at random.

These sequences were tested against T1, Msn1 (UniProt P22148) (assay: PBM E-score (8-mer binding enrichment) (E-score (-0.5 to 0.5)); higher = stronger / more preferred TF binding). Settings: protein concentration: 200 nM; construct: GST-full length.
T1 sequence: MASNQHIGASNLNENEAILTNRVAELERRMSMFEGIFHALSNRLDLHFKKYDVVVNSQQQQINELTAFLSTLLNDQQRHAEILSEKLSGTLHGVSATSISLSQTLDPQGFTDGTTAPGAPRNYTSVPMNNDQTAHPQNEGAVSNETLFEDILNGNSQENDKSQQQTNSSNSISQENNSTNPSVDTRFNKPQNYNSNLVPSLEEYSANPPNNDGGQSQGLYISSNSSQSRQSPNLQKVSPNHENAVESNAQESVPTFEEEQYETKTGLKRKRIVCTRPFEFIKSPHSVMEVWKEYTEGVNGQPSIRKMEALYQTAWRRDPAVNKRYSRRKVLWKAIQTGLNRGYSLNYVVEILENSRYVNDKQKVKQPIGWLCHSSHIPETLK
Protocol: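 Universal 'all 10-mer' protein binding microarrays (Agilent AMADID 015681) probed with GST-tagged S. cerevisiae TFs (full-length or DBD) made by in vitro transcription/translation (PURExpress), about 100-200 nM. Bound TF was detected with fluorescent anti-GST. Each ungapped 8-mer (which stands for itself and its reverse complement) is scored by the PBM enrichment score (E-score), a modified Wilcoxon-Mann-Whitney statistic from -0.5 to +0.5, computed with the Universal PBM Analysis Suite. Scale: above 0.35 generally sequence-specific binding.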

| Sequence | PBM E-score |
| --- | --- |
| GAAAGTGC | -0.0805 |
| ACAAATAT | 0.404 |
| AACCTTCT | -0.205 |
| CTCCGACA | 0.174 |
| AGCCTGTG | -0.221 |
| GAGACCTA | -0.0946 |
| CATCAGAA | 0.00838 |
| CAAGATAA | 0.324 |
| TCACTTCA | -0.0878 |
| AGATCCTC | -0.125 |
| GCATTGAA | -0.0579 |
| CATAGACC | -0.0541 |
| ATTGTCAG | 0.218 |
| CTGTGACC | -0.115 |
| GACAAGAA | 0.374 |
| GGTTTGCA | -0.172 |
| ACGGGACA | 0.384 |
| AATTTGTA | 0.28 |
| AACTTGGC | -0.0461 |
| ACACATTA | 0.0185 |
| CCCCAATA | -0.122 |
| CAAATTTG | 0.32 |
| CTAAATTA | 0.144 |
| TATTTTGA | 0.033 |
| TGAGACCA | -0.0631 |

| Sequence | PBM E-score |
| --- | --- |
| CAACCATC | -0.177 |
| CGCATTTA | 0.193 |
| AGACATCG | 0.226 |
| CCGGGACC | -0.159 |
| TCCCCAGA | -0.107 |
| TGTACTAA | 0.321 |
| TGTACCAA | 0.328 |
| AGGGACGA | 0.261 |
| ATGCAGAG | -0.253 |
| CTAGCCAA | 0.00535 |
| GCGGGGCA | -0.147 |
| ACAAAAAT | 0.372 |
| AATACTCT | 0.0619 |
| CATACTCA | 0.0936 |
| CTTGTACC | 0.286 |
| ATTTTGTA | 0.209 |
| CCACTGGA | -0.216 |
| ATTGGAAG | -0.0559 |
| AATTGTGT | -0.0542 |
| TATGACAA | 0.408 |
| ATAGACCA | -0.0849 |
| AGATGTTC | 0.0457 |
| ATGTGTCG | 0.194 |
| GGGGACAA | 0.456 |
| CAAGACAA | 0.367 |

| Sequence | PBM E-score |
| --- | --- |
| CTGAGACA | 0.319 |
| AAGGAGAT | -0.164 |
| ATCGGACC | 0.0183 |
| ATGTCCAA | 0.485 |
| AAGGACCC | -0.0634 |
| GCGATCAA | -0.0507 |
| GCAAATGC | -0.113 |
| AACGCTAC | -0.137 |
| CAGGTAAC | -0.0911 |
| GATGTCCA | 0.458 |
| AGGTACAG | 0.00868 |
| CCGAAAAC | 0.0665 |
| CTCTGTCA | -0.0435 |
| TCCTCTAA | -0.0667 |
| ACACATAG | 0.0311 |
| ACGGACCC | -0.221 |
| CACACTGG | -0.259 |
| AGGACTTC | 0.243 |
| CCGATTTA | 0.109 |
| ATAGACAT | 0.428 |
| ACGATCCC | -0.232 |
| AAAAAAGC | -0.0879 |
| CGTCCTGA | 0.102 |
| ATATTAAT | 0.243 |
| GAATTGTC | 0.392 |

| Sequence | PBM E-score |
| --- | --- |
| CTACCTCC | -0.0369 |
| CGGACACA | 0.371 |
| GAGTATGC | -0.0467 |
| TGCGGACA | 0.427 |
| ACCGAATG | -0.0786 |
| GCTTCTTA | -0.0464 |
| ACCGGACA | 0.306 |
| ATTCGAAA | 0.0661 |
| ACAGGACT | -0.0485 |
| ATTCCGGA | 0.313 |
| CATATTCC | 0.0363 |
| GTGTGACA | 0.17 |
| GTCGCGAA | 0.141 |
| AAGACACT | 0.163 |
| ATCTCCGC | -0.208 |
| ATGTACAC | 0.268 |
| ATGCGTTA | -0.0377 |
| GACACATA | 0.361 |
| AATATTGC | 0.218 |
| ACCGAGAA | 0.149 |
| AATTGTAG | 0.167 |
| AGCTCCTC | -0.315 |
| ACCGATTC | -0.0811 |
| CAAGCGCA | 0.185 |
| AAAGACTT | 0.0779 |

| Sequence | PBM E-score |
| --- | --- |
| CGCGTGTA | 0.114 |
| AGTATTGG | -0.0788 |
| AAGTATGC | -0.0157 |
| CCTTTTAC | 0.0837 |
| AGACACGA | 0.158 |
| AGAGACCT | -0.012 |
| GGAACCCC | -0.334 |
| CTACGAAC | 0.0953 |
| CTATGACA | 0.375 |
| CGAGGACC | -0.14 |
| AATTTTGA | 0.161 |
| ACGTTGCC | -0.241 |
| GAGCCGCC | -0.217 |
| CCCGGACC | -0.11 |
| TAATGAAA | 0.226 |
| TAGGAACA | 0.0697 |
| CCACTTGC | -0.132 |
| ACATACAT | 0.309 |
| GAGTCCTA | 0.0172 |
| ACCTGTCT | 0.0544 |
| CTCCGGGA | -0.0499 |
| CTTCGTCC | -0.0108 |
| GGGACCAA | -0.0643 |
| AATTTGTG | 0.186 |
| CAATGACA | 0.298 |

| Sequence | PBM E-score |
| --- | --- |
| ACGTCTGG | 0.154 |
| AATCCAAG | 0.0229 |
| GGAGGAGA | -0.179 |
| GCTCCCTA | -0.334 |
| AGACAACT | 0.147 |
| GTAATATA | 0.191 |
| GATTTGCA | 0.0983 |
| GTGGTACA | 0.13 |
| TCATGACA | 0.388 |
| AACATAAA | 0.0678 |
| TCCACGGA | 0.299 |
| TCGACAGA | -0.101 |
| TGGACTAA | 0.183 |
| CAAGTCCG | 0.0478 |
| AACATTTA | 0.252 |
| GTCCGAGA | 0.326 |
| TCAGACAA | 0.367 |
| GATGTCCC | 0.462 |
| CTGACAAA | 0.37 |
| TATTGTCA | 0.282 |
| ATCACAAT | -0.035 |
| CCCTGCAG | -0.245 |
| GATTTGTA | 0.31 |
| AACATATC | 0.0631 |
| ATGACAGG | 0.105 |

| Sequence | PBM E-score |
| --- | --- |
| AGAACAAA | 0.303 |
| CAGAATAA | 0.0293 |
| AATATGCC | -0.141 |
| ACAGACCG | -0.128 |
| CCCAGACA | 0.199 |
| AAACGCCT | -0.0244 |
| ATGGCTGA | -0.133 |
| ATTGGACC | -0.101 |
| CGGACCGA | 0.165 |
| CGTGCAGC | -0.0365 |
| GCATGGGC | -0.183 |
| ATTTAATG | 0.202 |
| GCGTGTCC | 0.431 |
| CCAGTACG | -0.0732 |
| GGTACAAC | 0.188 |
| CGTCCCGC | 0.0266 |
| GTGAGAAA | 0.124 |
| GGACTTAC | 0.273 |
| ACATATCA | 0.319 |
| CACATATC | 0.0551 |
| GACACGCA | 0.198 |
| CTAAGACA | 0.302 |
